S-ASM inh: inhibitors of human secretory acid sphingomyelinase | P17405 | placental ASM, HMU-PC fluorogenic substrate, 60 min | Potency, µM (top dose mostly 57.5 µM), without a hit: at the highest dose activity change, negative = inhibition, usual class: inhibitors | hit rate 0.006% among 340,000; also: potency is read from the fitted curve at half-maximal effect
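Steps: dispense placental human ASM, pin compound, wait 10 min at room temperature, add HMU-PC0 substrate at 9 uM final, incubate 60 min at 37 °C, add stop solution raising pH to 10, read fluorescence.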
BRCA1 expr act: increases BRCA1 expression. MCF7-BRCA1-FFLuc reporter, luminescence, 48 h; response scale: scaled: vehicle 0%, 10 µM genistein 100%. AID 624202. hit rate 1.1% among 380,000. Potency, µM (doses to about 46.1 µM), for the others: at the top dose activation, hits mostly activators; also: potency is read from the fitted curve at half-maximal effect; nearly all actives have a fitted effect of over 80% in size
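Reporter cells (MCF7, BRCA1 promoter-firefly luciferase) received library compounds across a concentration series for 48 h. End-point luminescence was measured and concentration-effect curves derived after normalization.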
TSHR antag: antagonists of human thyroid stimulating hormone receptor. TSHR-expressing cells, TSH-stimulated cAMP HTRF, 2 h; hits give low values. hit rate 0.2% among 330,000. P16473. activity change, negative = inhibition, % at 11.5 µM. AID 504810;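 active = activity change below a set negative limit, meaning inhibition stronger than a set level, cut at about -70% in these data; inconclusive = activity change between two set negative limits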; also: % is scaled to controls: 0 for no effect and ±100 for the full control effect
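Competitive HTRF cAMP read-out (cryptate anti-cAMP antibody, cAMP-d2; 30 min, room temperature) in freshly harvested TSHR cells. Compounds added before TSH at EC80 (4nM final), followed by 2 hours' incubation at 37 deg C.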
TSG101-PTAP inh: blocks PTAP/TSG101 interaction to inhibit HIV-1 budding. Fluorescence polarization, FITC-PTAP peptide / Tsg101 binding. Potency, µM (top dose mostly 115 µM), for inactives: top-dose activity change, negative = inhibition, most hits filed as inhibitors. 340,000 tested, under 10 active; active = well fitted inhibition curve with a large enough effect in the main read-out, with a control signal flat, not every such curve was filed as active; inconclusive = small, poorly fitted or top-dose-only effect, or effect the other way, or a change in a side signal; inactive = no such curve, though single readings can be large or run the other way; also: potency is read from the fitted curve at half-maximal effect; % of control where 0% means no effect
Target sequence (Q99816 whole entry, looked up): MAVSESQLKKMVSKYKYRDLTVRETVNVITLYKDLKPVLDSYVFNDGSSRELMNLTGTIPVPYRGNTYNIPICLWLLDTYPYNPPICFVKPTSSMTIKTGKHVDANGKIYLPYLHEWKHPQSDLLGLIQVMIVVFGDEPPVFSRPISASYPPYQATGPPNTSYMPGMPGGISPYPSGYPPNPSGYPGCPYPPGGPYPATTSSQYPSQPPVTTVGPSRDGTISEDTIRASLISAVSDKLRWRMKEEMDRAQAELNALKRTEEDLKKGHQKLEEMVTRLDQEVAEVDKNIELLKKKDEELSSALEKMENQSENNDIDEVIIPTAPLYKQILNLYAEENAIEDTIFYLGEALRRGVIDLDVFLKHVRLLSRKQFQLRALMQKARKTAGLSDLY
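Compounds were pin-transferred onto Tsg101 binding domain (10 uM final) in HEPES pH 7.5 buffer, then FITC-PTAP peptide was added at 50 nM final. After 20 min at RT, polarization reported peptide displacement across a qHTS concentration series.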
Anesthetic bind: candidate novel general anesthetic via apoferritin binding; apoferritin/1-aminoanthracene competitive binding, fluorescence; Potency, µM (titrated, usually from 77.5 µM), inactives show top-dose activity change, negative = displacement, actives largely listed as inhibitors; hit rate 0.074% among 350,000; also: potency is read from the fitted curve at half-maximal effect; % is scaled to controls: 0 for no effect and ±100 for the full control effect; nearly all actives have a fitted effect of over 20% in size
Target sequence (P02791 2-175 limits assumed): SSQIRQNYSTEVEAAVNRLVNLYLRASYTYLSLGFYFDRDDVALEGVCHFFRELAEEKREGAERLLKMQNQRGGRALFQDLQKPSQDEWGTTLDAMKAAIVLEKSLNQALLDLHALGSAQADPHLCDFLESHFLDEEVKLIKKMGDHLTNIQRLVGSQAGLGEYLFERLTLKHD
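Apoferritin-based anesthetic binding model; compound displacement of fluorescent 1-AMA measured as endpoint fluorescence after 10 minutes at room temperature, scaled to free-ligand and complex controls.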
The depositor's hits bear a star; ? = inconclusive; nt = no result given; ! = not confirmed by another sample; [ ] = dose if it differs, or a comment. Compounds with a hit are over-represented: about 1.2% of the library has one in this group of screens. Unless noted, calls follow the shape of the dose curve; as a rule, active = well fitted curve in the direction sought with a large enough effect; inconclusive = small, poorly fitted or top-dose-only effect, or another doubt; inactive = no such curve, though single readings can be large; an effect the other way counts as inactive or inconclusive.

SMILES	S-ASM inh	BRCA1 expr act	TSHR antag	TSG101-PTAP inh	Anesthetic bind
Cn1c(CNC(=O)c2ccc(Cl)cc2)nnc1SCC(=O)NC1CCCC1	0%	-6%	-98*	-8%	2%
O=[N+]([O-])c1ccc(N=Nc2c(Cl)cc(O)cc2Cl)cc1	-19%	-69%	-91*	0%	?
Cc1ccc2c(c1)ncc[n+]2CC(=O)c1ccc(Cl)cc1Cl	nt	-33%	nt	nt	nt
COc1ccc(C(=O)Nc2ccc(C(F)(F)F)n(C)c2=O)cc1	-2%	11µM*	-12	-5%	-7%
Nc1n[nH]c(N)c1N=Nc1ccc2c(c1)OCO2	-10%	10µM*	4	0%	?
Cc1cn(CCC(=O)Nc2ccccc2N2CCOCC2)c2ccccc12	-1%	?	6	-1%	-8%
C=C(C)[C@@H]1C2=CC(C(=O)OC)=C(C[C@@H](C(=C)C)[C@H]3O[C@H]3C3=C[C@H]1OC3=O)O2	nt	-43%	nt	nt	nt
COC(=O)N/N=C\c1ccccc1OC/C=C/c1ccccc1	-9%	11µM*	-1	-2%	2%
CC(OC(=O)c1cccs1)C(=O)NCc1cccs1 (stereo not given)	-3%	-1%	14	-5%	-9%
CCc1ccc(CNC(=O)Cn2nc(-c3ccc(Cl)cc3)ccc2=O)cc1	nt	10%	nt	nt	16µM*
COc1cc2c(C(=O)N3CCN(C)CC3)c(C)oc2cc1Br	1%	-6%	0	-10%	-7%
O=C1C(SCCO)=C(SCCO)C(=O)c2ccccc21	0%	-79%	-86*!	?	nt
CCCCN(CCCC)c1ccc(/C=C2\C=Cc3ccccc32)cc1	nt	1%	nt	nt	nt
O=C1COc2ccc(OCc3ccc(F)cc3)cc21	-4%	2.8µM*	-10	nt	?
O=C(Cn1nnc(-c2ccccc2)n1)Nc1ccc2c(c1)OCO2	0%	-2%	0	0%	-8%
O=[N+]([O-])c1ccc(Nc2ccccc2O)c2nonc12	-11%	-18%	-28	-4%	18µM*
O=C1C[C@H](c2ccc3ccccc3c2)N1S(=O)(=O)c1ccccc1[N+](=O)[O-]	nt	nt	nt	nt	-13%
O=C(N/N=C\c1ccc(Oc2ccccc2)cc1)c1csnn1	-1%	13µM*	-15	-2%	-10%
Cc1sc2ccccc2[n+]1C	nt	-4%	nt	nt	nt
Cc1ccc(NC(=O)c2cccs2)cc1	1%	2.2µM*	-3	-9%	-13%
Cc1cc(C(=O)O/N=C(\N)c2ccc(C(C)(C)C)cc2)no1	46%	2.5µM*	-4	2%	2%
O=C(Nc1nc2c(s1)CN(Cc1ccccc1)CC2)C1CCCC1	243%	73%	0	1%	-23%
COc1cc2nc(N(C)C)nc(NC3CCN(C)CC3)c2cc1OC	nt	-55%	nt	nt	nt
CC(=O)NNC(=O)CC(=O)Nc1nc(C23CC4CC(CC(C4)C2)C3)cs1	-2%	-15%	-4	-2%	?
CNc1c(Br)cc(C(O)C2=CCc3ccccc32)cc1Br (stereo not given)	nt	-65%	nt	nt	nt
SMILES	S-ASM inh	BRCA1 expr act	TSHR antag	TSG101-PTAP inh	Anesthetic bind
CCN(N=O)c1ccc(/C=C/c2ccnc3ccccc23)cc1	nt	14%	nt	nt	nt
CCC(=O)Nc1ccc(NC(=O)c2ccco2)cc1	-2%	2.5µM*	9	-9%	-7%
CC[C@H](C)[C@H](NC(=O)[C@H](CO)NC(=O)[C@H](CC(C)C)NC(=O)[C@H](CO)NC(=O)[C@@H]1CCCN1C(=O)[C@H](CC(N)=O)NC(=O)[C@@H](N)CC(=O)O)C(=O)N[C@@H](CC(=O)O)C(=O)N[C@@H](CC(C)C)C(=O)N[C@H](C(=O)N[C@@H](Cc1ccccc1)C(=O)N[C@@H](Cc1cnc[nH]1)C(=O)N[C@@H](CC(C)C)C(=O)N[C@@H](CC(C)C)C(=O)N[C@@H](CCCNC(=N)N)C(=O)N[C@H](C(=O)N[C@@H](CC(C)C)C(=O)N[C@@H](CC(C)C)C(=O)N[C@@H](CCC(=O)O)C(=O)N[C@@H](CC(C)C)C(=O)N[C@@H](C)C(=O)N[C@@H](CCCNC(=N)N)C(=O)N[C@H](C(=O)N[C@@H](CCC(N)=O)C(=O)N[C@@H](CO)C(=O)N[C@@H](CCC(N)=O)C(=O)N[C@@H](CCCNC(=N)N)C(=O)N[C@@H](CCC(=O)O)C(=O)N[C@@H](CCCNC(=N)N)C(=O)N[C@@H](C)C(=O)N[C@@H](CCC(=O)O)C(=O)N[C@@H](CCC(N)=O)C(=O)N[C@@H](CC(N)=O)C(=O)N[C@@H](CCCNC(=N)N)C(=O)N[C@H](C(=O)N[C@H](C(=O)N[C@@H](Cc1ccccc1)C(=O)N[C@@H](CC(=O)O)C(=O)N[C@@H](CO)C(=O)N[C@H](C(N)=O)C(C)C)[C@@H](C)CC)[C@@H](C)CC)[C@@H](C)O)[C@@H](C)O)[C@@H](C)O	nt	nt	nt	nt	-19%
Cc1cc(C)c(C)c(OCC(=O)N2CCCCCC2)c1	-1%	-3%	-12	-3%	20µM*
Cc1ccc(N=Nc2c(N)n[nH]c2N)cc1	-13%	10µM*	5	-1%	-16%
CCC1CCCCN1C(=O)CSc1nnc(-c2cccs2)o1 (stereo not given)	1%	8.9µM*	-7	-3%	-22%
C(=Nc1cnc2ccccc2c1)c1ccnc2ccccc12	nt	6%	nt	nt	nt
O=C(CCCOc1ccc(Cl)cc1)N1CCCCC1	-4%	13µM*	-13	0%	-14%
NCCCC[C@H](NC(=O)CNC(=O)[C@@H]1CCCN1C(=O)[C@H](Cc1ccc(O)cc1)NC(=O)CN)C(=O)N[C@@H](Cc1ccccc1)C(=O)O	nt	nt	nt	nt	5%
O=C(Nc1ccc2c(c1)CCC2)c1cccc(OC(F)F)c1	-3%	2.8µM*	nt	1%	nt
CN(NC(=O)c1ccco1)c1nc2ccccc2nc1C(F)(F)F	2%	-3%	-76*	-6%	-6%
CN(C)c1cc(Nc2ccc(O)cc2)c([N+](=O)[O-])c2nonc12	0%	-4%	10	-7%	13%
O=C(NC1=NCCS1)c1ccc(C(F)(F)F)cc1	2%	4µM*	-1	-10%	-4%
COc1ccc2nc(N3CCC(C)CC3)c(C#N)cc2c1	84%	11µM*	-3	-12%	76%
CCCCn1nc(NC(=O)CC(C)C)c2cc3cc(OC)ccc3nc21	298%	0%	3	3%	51%
O=C(CSc1nnc(-c2ccc(F)cc2)o1)N1CCCCC1	1%	8.9µM*	1	-8%	0%
Cc1cc(C(=O)Nc2cccnc2)no1	6%	2%	-1	-1%	-6%
c1ccc2c(c1)CCN(c1ncnc3nc[nH]c13)C2	4%	3.5µM*!	1	1%	-7%
CCCCn1cnc2c(SCc3cccc(F)c3)nc(N)nc21	-2%	62%	nt	-4%	nt
CC(C)C(=O)Nc1ccc(-c2nnc(-c3ccccc3)o2)cc1	16%	170%	4	1%	4%
O=C(OCc1ccccc1)c1ccc2c(c1)-c1ccccc1C2=O	-10%	8.9µM*	-13	-9%	11%
Cc1ccsc1-c1nc(CSCC(=O)N2CCN(c3ccccc3)CC2)c(C)o1	-8%	-49%	-71*	0%	-13%
Nc1nc(SCc2ccc(Cl)cc2)ns1	0%	91%	-34	-1%	50µM*
COC(=O)[C@H](Cc1ccccc1)NC(=O)[C@@]1(C)C[C@@H]1[C@@H](NC(=O)OCc1ccccc1)c1ccccc1	-2%	36%	-82*	-2%	0%
CCC(=O)c1ccc(-c2ccccc2)cc1	6%	13µM*	-1	-11%	-6%

Assay outcomes: PubChem BioAssay, National Center for Advancing Translational Sciences (NCATS)
